This note sets out measurements from PubChem BioAssay (NCATS).

Inconclusive results are not listed. Active and inactive are the calls of the source. Unless noted, calls come from the whole dose curve; as a rule, active = well fitted curve in the direction sought with a large enough effect; inconclusive = small, poorly fitted or top-dose-only effect, or another doubt; inactive = no such curve, though single readings can be large; an effect the other way counts as inactive or inconclusive.

Assay [1] deals with Aldehyde dehydrogenase, mitochondrial (Homo sapiens) (UniProt P05091). As to the kind of experiment: qHTS for Inhibitors of the Aldehyde Dehydrogenase Family (ALDH2) Confirmatory screens (AID 2061303; active = well fitted inhibition curve with a large enough effect; title and protocol of this record describe different tests; note: nearly all actives have a fitted effect of over 45% in size; note: potency is the fitted concentration of half-maximal effect).
Assay [2] has the same target. The assay is described as follows: qHTS for Inhibitors of the Aldehyde Dehydrogenase Family (ALDH2) Primary screen (AID 2061308). Note: nearly all actives have a fitted effect of over 55% in size. For orientation: Quantitative high-throughput screening tests each substance at several concentrations.
Assay [3] addresses Retinaldehyde dehydrogenase 3 (Homo sapiens) (UniProt P47895). As to the kind of experiment: qHTS for Inhibitors of the Aldehyde Dehydrogenase Family (ALDH1A3) Primary screen (AID 2061315).
Assay [4] concerns the target Aldehyde dehydrogenase 1A1 (Homo sapiens) (UniProt P00352). As to the kind of experiment: qHTS for Inhibitors of the Aldehyde Dehydrogenase Family (ALDH1A1) Confirmatory screens (AID 2061316). Note: nearly all actives have a fitted effect of over 65% in size. Note: potency is the fitted concentration of half-maximal effect.
For assay [5], the target named is Retinaldehyde dehydrogenase 3 (Homo sapiens) (UniProt P47895). The assay is described as follows: qHTS for Inhibitors of the Aldehyde Dehydrogenase Family (ALDH1A3) Confirmatory screens (AID 2061311). Note: nearly all actives have a fitted effect of over 60% in size. Note: potency is the fitted concentration of half-maximal effect.
Assay [6] deals with Retinal dehydrogenase 2 (Homo sapiens) (UniProt O94788). As to the kind of experiment: qHTS for Inhibitors of the Aldehyde Dehydrogenase Family (ALDH1A2) Confirmation screens (AID 2061314). Note: nearly all actives have a fitted effect of over 65% in size. Note: potency is the fitted concentration of half-maximal effect.

Regarding `O=C(Nc1ccc([S+](=O)([O-])Nc2nccs2)cc1)c1ccccn1`, the Potency result in assay [1], in assay [2], in assay [3] and in assay [4] was “inactive” in each case.

Take `COc1cccc(-c2cccc(C(=O)N3CCN(C(=O)Nc4ccccc4)CC3)c2)c1`: the Potency entry in assay [1], in assay [5] and in assay [6] was “inactive” each time.

Regarding `N#Cc1nc(NCC(F)F)nc(Nc2cc(F)cc(F)c2)n1`, the Potency entry in assay [1], in assay [2], in assay [3] and in assay [4] was “inactive” throughout.

As to `O=C(Nc1cccc(-c2nn3c(=O)cc(N4CCNCC4)nc3s2)c1)c1ccncc1`, the Potency is 7.08 µM (active) in assay [1], 28.2 µM (active) in assay [5], 14.1 µM (active) in assay [6] and 3.18 µM (active) in assay [4]. In addition, in assay [3], the Potency entry is “inactive”.

As for `CC(C)c1ccc(S(=O)(=O)c2cnc(SCC(=O)Nc3ccc4c(c3)OCCO4)[nH]c2=O)cc1`, the Potency result in assay [1], in assay [5] and in assay [3] was “inactive” in each case. In addition, the Potency in assay [6] was 10.1 µM (active).

As for `O=c1[nH]c2ccc(NCc3ccc(-c4ccc(F)cc4)o3)cc2[nH]1`, in assay [1], the Potency is 0.914 µM (active). For the same compound, the Potency result in assay [5] and in assay [6] was “inactive” in each case.

Turning to `Cc1noc2c(NCCc3ccccn3)cc(-c3ccccn3)nc12`, the Potency result in assay [1] was “inactive”. Further, in assay [5], the Potency was 14.1 µM (active).

Turning to `CCc1cc(N2CCOC(c3ccc4cc(OC)ccc4c3)C2)nc(C)n1` (stereo not drawn), the Potency entry in assay [1], in assay [5], in assay [6] and in assay [4] was “inactive” each time.

Consider `COc1ccc(CNC(=O)c2cc3c(=O)n(Cc4ccc(OC)cc4)ccc3nc2C)cc1`, for which the Potency entry in assay [1], in assay [5], in assay [6] and in assay [4] was “inactive” in each case.

`CC(=O)Nc1sc2c(c1-c1nc3ccccc3s1)CCN(Cc1ccccc1)C2`: the Potency entry in assay [1] and in assay [3] was “inactive” in each case. Besides, the Potency in assay [5] was 25.1 µM (active).

With `COc1ccc(-n2cc(C(=O)Nc3cc(F)ccc3F)c3ccccc3c2=O)cc1`, the Potency entry in assay [1] and in assay [6] was “inactive” in each case. The Potency in assay [4] was 11.5 µM (active).

For `O=C1c2ccccc2NC(c2ccc(-c3cccc(F)c3)o2)N1O` (stereo not drawn), the Potency in assay [1] is 20.1 µM (active); in assay [4], 6.34 µM (active). Further, the Potency result in assay [3] was “inactive”.

In the case of `COc1ccc(NC(=O)CN(C)S(=O)(=O)c2ccc(C(=O)N3CCOCC3)s2)cc1`, the Potency result in assay [1] and in assay [6] was “inactive” each time.

In the case of `COc1ccc(S(=O)(=O)N2C[C@@H](Oc3ccccc3)C[C@@H]2C(=O)N2CCOCC2)cc1`, the Potency result in assay [1] and in assay [6] was “inactive” in each case.

As for `O=C(Nc1cccnc1)c1ccco1`, the Potency was 12.7 µM (active) in assay [1] and 6.34 µM (active) in assay [4]. Besides, the Potency entry in assay [3] is “inactive”.

Take `CC(=O)c1ccc(NC(=O)c2cc(-c3ccc(C)s3)nc3ccccc23)cc1`: the Potency entry in assay [1] and in assay [6] was “inactive” throughout.

Regarding `CC(C)(C)OC(=O)N1CCN(c2ccc(NCc3ccc(-c4ccc(C#N)cc4)s3)cc2)CC1`, the figures for the Potency in assay [1] and in assay [4] were 0.179 µM (active) and 12.7 µM (active), respectively. In addition, the Potency entry in assay [6] and in assay [3] was “inactive” throughout.

As for `CC(C)NC(=O)c1nc(-c2cccnc2)c2cnccn12`, the Potency entry in assay [1] and in assay [4] was “inactive” in each case.

In the case of `COc1ccc(C2=Nn3c(nnc3-c3ccccc3OC)SC2)c(OC)c1`, the Potency entry in assay [1], in assay [5] and in assay [3] was “inactive” throughout. Besides, in assay [4], the Potency is 14.2 µM (active).

Consider `COc1ccc(C2Nc3ccccc3C(=O)N2Cc2ccco2)cc1COc1ccccc1` (stereo not drawn), for which the Potency result in assay [1], in assay [5] and in assay [3] was “inactive” in each case.

Turning to `O=C1c2ccccc2NC(c2ccc(-c3cccs3)o2)N1O` (stereo not drawn), the Potency in assay [1] is 11.2 µM (active); in assay [6] it was 7.98 µM (active); in assay [4] it was 6.34 µM (active). The Potency result in assay [3] was “inactive”.

Turning to `COc1cc(O)c(C(CC(=O)N2CCN(c3ccc(F)cc3)CC2)c2ccc3c(c2)OCO3)c(OC)c1` (stereo not drawn), the Potency in assay [1] is 17.8 µM (active); in assay [5], 12.7 µM (active). The Potency entry in assay [3] was “inactive”.

For the compound `O=C([C@@H]1C[C@H](Oc2ccccc2)CN1S(=O)(=O)c1cccc(F)c1)N1CCOCC1`, the Potency entry in assay [1] and in assay [6] was “inactive” in each case.

Take `CC(C)N1CCc2c(sc(NC(=O)C3CC3)c2-c2nc3ccccc3s2)C1`: the Potency entry in assay [1] and in assay [3] was “inactive” throughout. For the same compound, the figures for the Potency in assay [6] and in assay [4] were 5.65 µM (active) and 7.98 µM (active), respectively.

Regarding `O=S1(=O)N=C(Sc2ccc3c(c2)OCCO3)c2ccccc21`, the Potency result in assay [1] and in assay [3] was “inactive” throughout.

For the compound `O=C1Nc2ccccc2/C1=C\c1ccc(O)c(Cl)c1`, the Potency in assay [1] and in assay [6] was 10.1 µM (active) in each case. Besides, the Potency entry in assay [3] is “inactive”.

Consider `COC(=O)[C@H](Cc1ccc(OC)cc1)NC(=O)[C@@H]1CNCCN1S(=O)(=O)c1ccccc1`, for which the Potency entry in assay [1] and in assay [6] was “inactive” in each case.

`CC(C)NS(=O)(=O)c1ccc(OCC(=O)N2CCN(c3ccccc3F)CC2)cc1`: the Potency result in assay [1] and in assay [6] was “inactive” each time.

Regarding `Cc1ccsc1CN(C)c1ncnc2ccc(-c3ccoc3C)cc12`, the Potency result in assay [1] and in assay [3] was “inactive” in each case. For the same compound, in assay [6], the Potency was 11.3 µM (active).

In the case of `CC(C)c1ccc(NC(=O)N2CCN(c3ccc(Cl)c(Cl)c3)CC2)cc1`, the Potency entry in assay [1] and in assay [4] was “inactive” throughout.

Turning to `O=C(NC1CC(=O)N(c2ccccc2)C1)c1ccc(S(=O)(=O)N2CCOCC2)cc1` (stereo not drawn), the Potency result in assay [1] and in assay [6] was “inactive” in each case.

Consider `NC(=O)c1c(NC(=O)c2ccco2)sc2c1CCCC2`, for which the values for the Potency in assay [1], in assay [6] and in assay [4] were 8.96 µM (active), 10.1 µM (active) and 3.57 µM (active), respectively. In addition, the Potency result in assay [3] is “inactive”.

Regarding `COc1ccc(N2CCN(S(=O)(=O)c3ccc4c(c3)CC(=O)N4)CC2)cc1`, the Potency result in assay [1], in assay [5] and in assay [3] was “inactive” in each case. For the same compound, in assay [4], the Potency is 5.17 µM (active).

Consider `CC(=O)Nc1sc2c(c1-c1nc3ccccc3s1)CNCC2`, for which the Potency in assay [1] is 20.1 µM (active); in assay [4] it was 8.96 µM (active). Moreover, the Potency entry in assay [3] is “inactive”.

`N#Cc1c(-c2cccc(Br)c2)no[n+]1[O-]`: the Potency entry in assay [1] and in assay [3] was “inactive” throughout. Further, the Potency is 3.57 µM (active) in assay [6] and 12.7 µM (active) in assay [4].

In the case of `COC(=O)c1ccc(NC(=O)CN2CCN(c3ccc(Cl)cc3)CC2)cc1`, the Potency in assay [1] and in assay [6] was 18.2 µM (active) throughout.

Turning to `Brc1ccc(-c2ccc(C3Nc4cccc5cccc(c45)N3)o2)cc1`, the Potency in assay [1] is 0.896 µM (active); in assay [5], 7.12 µM (active); in assay [4], 10.1 µM (active).
